Reference: ChEMBL document CHEMBL4513146, “CO-ADD screening of Karazin Kharkiv National University (Ukraine) compounds”
Results with a measured potency or affinity are listed apart.

Tests used:
Staphylococcus aureus = conditions: Concentration 32 ug.mL-1;; ASSAY_TEST Inhibition of Bacterial Growth; detection method Absorption (OD600); MEDIA CAMHB; plate type 384well; NBS; CORNING #3640; time 18 hr
Escherichia coli = conditions: Concentration 32 ug.mL-1;; ASSAY_TEST Inhibition of Bacterial Growth; detection method Absorption (OD600); MEDIA CAMHB; plate type 384well; NBS; CORNING #3640; time 18 hr

Row | Compound | Inhibition (Staphylococcus aureus) [%] | Inhibition (Escherichia coli) [%]
1 | COc1ccc(NC(=O)Cn2nc3c(N4CCOCC4)nccn3c2=O)cc1Cl | 10.11 | -1.05
2 | Cn1c(=O)c2sccc2n2c(=O)n(Cc3ccc(Cl)cc3)nc12 | 3.13 | -4.41
3 | Cc1cccc(NC(=O)Cn2nc3nc(N4CCCCCC4)ccn3c2=O)c1C | 7.24 | -2.03
4 | Cc1ccc(NC(=O)CSc2nnc3ccc(C(=O)Nc4cccc(F)c4)cn23)cc1F | 14.43 | 0.35
5 | CCCCc1ccc(NC(=O)Cn2c(=O)c3nnc(C(C)C)n3c3ccccc32)cc1 | 13.14 | 1.92
6 | CCOc1ccc(-n2ccn3c(SC(C)C(=O)Nc4cc(OC)cc(OC)c4)nnc3c2=O)cc1 (stereo unspecified) | 1.84 | 2.97
7 | Cc1ccc(NC(=O)Cn2nc3ccc(C(=O)NCc4ccccc4)cn3c2=O)c(Br)c1 | -7.88 | -9.76
8 | Cc1ccccc1Oc1nccn2c(=O)n(CC(=O)Nc3ccc(F)cc3F)nc12 | 15.72 | 1.95
9 | CCc1nnc2ccc(S(=O)(=O)N(Cc3cccc(OC)c3)c3ccc(F)cc3)cn12 | -0.44 | -12.34
10 | CCN(C(=O)CSc1nnc2c3cc(-c4ccc(OC)cc4)nn3ccn12)c1ccccc1 | 5.44 | -0.03
11 | O=C(Cn1nc2nc(Nc3ccc(F)cc3)ccn2c1=O)NCc1ccc(F)cc1Cl | 7.6 | -1.86
12 | CSc1ccc(CNC(=O)Cn2nc3c(Oc4ccccc4)nccn3c2=O)cc1 | 10.07 | 1.2
13 | Cc1nnc2c(=O)n(CC(=O)Nc3ccc(Cl)cc3F)c3ccccc3n12 | 7.03 | -1.92
14 | COc1ccc(C(C)NC(=O)CCc2nnc3ccc(-c4ccc(C)cc4)nn23)cc1OC (stereo unspecified) | 4.62 | 2.29
15 | Cc1cc2nn(CC(=O)Nc3ccc(Cl)cc3)c(=O)n2c(Nc2ccc(F)c(C)c2)n1 | 4.83 | -2.12
16 | Cc1nnc2c(S(=O)(=O)N(Cc3cccc(F)c3)c3ccc(C(C)C)cc3)cccn12 | 15.47 | -0.86
17 | CCc1ccc(N(Cc2ccccc2F)S(=O)(=O)c2cccn3c(C)nnc23)cc1 | 15.67 | -1.05

Row | Compound | Inhibition (Staphylococcus aureus) [%] | Inhibition (Escherichia coli) [%]
18 | CC(C)Cn1c(=O)c2sccc2n2c(=O)n(Cc3ccc(Br)cc3)nc12 | 2.7 | -6.62
19 | O=C(Cn1nc2c(Oc3ccccc3)nccn2c1=O)Nc1ccc(Cl)cc1 | 8.53 | -4.75
20 | COc1ccc(-c2cc3c4nn(CC(=O)Nc5c(C)cccc5C)c(=O)n4ccn3n2)cc1 | 3.68 | -1.14
21 | COc1cccc(NC(=O)Cn2nc3ccc(-c4ccc(C)c(C)c4)nn3c2=O)c1 | -14.65 | -17.62
22 | O=c1c2sccc2n2c(=O)n(Cc3ccccc3F)nc2n1Cc1cccs1 | -3.2 | -12.46
23 | CCOc1ccc(-n2ccn3c(SCC(=O)c4ccc(F)cc4)nnc3c2=O)cc1 | 21.72 | 2.02
24 | COc1ccc(Cl)cc1NC(=O)Cn1nc2ccc(Sc3ccccc3)nn2c1=O | -3.52 | -9.25
25 | CCc1ccccc1NC(=O)Cn1c(=O)c2nnc(C(C)C)n2c2ccccc21 | 5.45 | 0.46
26 | CCc1ccc(N(Cc2ccc(F)cc2)S(=O)(=O)c2cccn3c(C)nnc23)cc1 | 6.87 | -8.04
27 | COc1ccc(NC(=O)Cn2nc3c(SC4CCCCC4)nccn3c2=O)cc1Cl | -11.83 | -6.21
28 | COc1cccc(NC(=O)Cn2nc3c(=O)n(-c4ccc(Br)cc4)ccn3c2=O)c1 | -2.73 | -3.42
29 | Cc1ccccc1Oc1nc2ccccc2n2c(=O)n(CC(=O)NCc3ccc4c(c3)OCO4)nc12 | 13.3 | 0.04
30 | Cc1ccc(-c2ccc3nn(Cc4cccc(Br)c4)c(=O)n3n2)cc1 | 2.3 | -6.95
31 | Cc1ccc(Sc2nccn3c(=O)n(CC(=O)N4CCN(c5ccc(F)cc5)CC4)nc23)c(C)c1 | -13.09 | -20.44
32 | Cc1ccccc1-c1noc(Cn2nc3ccc(-c4ccccc4)nn3c2=O)n1 | -12.29 | -7.81
33 | Cc1ccc(N(CC(=O)OC(C)(C)C)S(=O)(=O)c2cccn3cnnc23)cc1 | 15.19 | -3.99
